Compounds without any hit were thinned out: in the full panel of roughly 79,000, 15% have a hit. Unmarked numbers belong to inactive results. Calls of active or inactive are those of the source. Cut-off read from the data, not from the text of the source: active = growth inhibition above about 70%; inactive = the rest.
assay: NCI Yeast Anticancer Drug Screen. Data for the mlh1 rad18 strain (AID 175); details: S. cerevisiae mlh1 rad18 strain growth inhibition; at 50.0 µM; stronger effect = higher value
Procedure: Growth inhibition of yeast strains with defined genetic alterations is measured as a screen for potential anti-cancer activity. Selected strains with alterations in DNA damage repair or cell cycle control were exposed to compounds and growth inhibition was measured relative to vehicle treated controls. The strain used in this assay is mlh1 rad18

Structure (SMILES)	growth inhibition
Cc1ccc(S(=O)(=O)NCC(=O)OCc2ccccc2)cc1	7.8%
NC(=O)N/N=C1\CCn2cccc21	-5.1%
CC(=O)O[C@]12CCCCCC1C1(O)C(O)CCCC[C@H]12 (stereo not given in full)	-16.4%
O=C(O)c1ccc(SSc2ccc(C(=O)O)cn2)nc1	14.9%
CC(C)N(C=C(C#N)C#N)C(C)C	4.6%
Cn1c(=O)c2c(ncn2C2C(=O)NNC2=O)n(C)c1=O	0.9%
CC(C)c1ccc(OC(=O)Nc2c(Cl)cccc2Cl)cc1	-3.65%
O=C(/C=C(\O)c1ccc(Cl)cc1)C(=O)NN=C(c1ccccc1)c1ccccc1	8.6%
CSc1ccc(NC(=O)Nc2ccc(Cl)cc2C(=O)c2ccccc2)cc1	97.8% (active)
O=C(O)c1cc(Cl)cc([N+](=O)[O-])c1	52.9%
CC(C)Sc1nc2ccc(NC(=O)/C=C/C(=O)O)cc2s1	12.1%
CC[N+](C)(CCO)C(Cc1ccccc1)c1ccccc1 (stereo not given)	-1.7%
C=C(/C=C/CCCC)NC(=O)OCc1ccccc1	18.9%
OCC1OC(n2cc[nH]c2=S)C(O)C1O (stereo not given)	-12.7%
COc1ccc(C(c2cc3c(cc2O)OCO3)N2CCCCC2)c(OC)c1 (stereo not given)	-6.95%
Cc1ccc(O)c(C(C)C)c1	-8.6%
O=C(O)CCC12CCC(=O)C=C1NC(=O)CC2 (stereo not given)	-1.25%
Cc1onc(-c2ccccc2)c1NC(=O)OC(C)c1cccnc1 (stereo not given)	3.55%
Cc1ccc(C2(C#N)CCCC2)cc1	4.7%
FC(F)(F)c1cc(Br)c2ccc3ncccc3c2n1	3.1%

Structure (SMILES)	growth inhibition
OCC=C1CCCCCC1	2.95%
CN(C)S(=O)(=O)Cc1ccccc1	-7.1%
Nc1nc2nc(Br)[nH]c2c(=O)[nH]1	-33.9%
Cc1nnc(Nc2ccc(Cl)c(Cl)c2)s1	4.75%
CC(=O)OCC1OC(OC(C)=O)C(N(C)C(C)=O)C(OC(C)=O)C1OC(C)=O (stereo not given)	35.6%
CCCCNC(=O)C1CCC(CC2CCCCC2)CC1 (stereo not given)	10.6%
ON(C(=NCc1ccccc1)c1ccccc1)c1ccccc1	14.7%
O=C1/C(=C\c2ccc(O)cc2)CCC/C1=C/c1ccc(Cl)c(Cl)c1	24.6%
S=c1[nH]nc(COc2cccc3cccnc23)n1-c1ccccc1	12.4%
CCOC(=O)/C=C/c1ccc([N+](=O)[O-])cc1	-0.05%
O=[N+]([O-])c1cccc(-c2oc(C=Nc3ccccc3)c([N+](=O)[O-])c2-c2cccc([N+](=O)[O-])c2)c1	19.6%
CC1(C)N=C(N)N=C(N)N1c1cccc(CCC(=O)Nc2cccnc2)c1	-6.3%
COc1ccc(CCN2CCc3c(C)c(C#N)c4nc5ccccc5n4c32)cc1OC	34.5%
CC(C)=C/C(C)=N/Nc1ccc([N+](=O)[O-])cc1[N+](=O)[O-]	-0.2%
CC(C)C1=CC2=C(C(=O)C1=O)C13CCCC(C)(C)C1CC2OC3=O (stereo not given)	85.5% (active)
COC1OC(CBr)C(OC(=O)c2ccccc2)C(OC(C)=O)C1OC(C)=O (stereo not given)	-22.8%
OC(C/C(=N\Nc1ccccc1)c1ccc(Br)cc1)(C(F)(F)F)C(F)(F)F	96.5% (active)
COC(=N)Cc1cc(OC)cc(OC)c1	-6.6%
CC1(C)OC2COC3(COC(C)(C)O3)C(O)C2O1 (stereo not given)	-24.8%
Oc1ccc2c(c1)-c1ccccc1C2	29.9%

Source: PubChem BioAssay (NCI)
